Compound activity: PubChem BioAssay, National Center for Advancing Translational Sciences (NCATS)
KinaseGlo FLuc: blocks Kinase-Glo luciferase, a counter-screen artifact; AID 1379; Kinase-Glo luciferase, ATP luminescence, 8 min; Q27757; 200,000 compounds, 0.28% hits; Potency, µM (series often up to 38.3 µM), inactives show at the top dose activity change, negative = inhibition, most hits filed as inhibitors; active = well fitted inhibition curve with a large enough effect; inconclusive = small, poorly fitted or top-dose-only effect; also: potency is read from the fitted curve at half-maximal effect; nearly all actives have a fitted effect of over 60% in size
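Inhibition of Kinase-Glo luciferase light generation was assessed at 10 uM ATP in pH 7.2 imidazole buffer, with luminescence measured after eight minutes at ambient temperature.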
PNC inhibitor: inhibitors of perinucleolar compartment assembly; PC3M PTB-GFP, PNC prevalence imaging, 16 h; active compounds read low; activity change (PNC), negative = inhibition, % at 10 µM; 140,000 compounds, 3.1% hits;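 active = readout at or below -70, meaning at least 70% loss of cells showing the perinucleolar compartment, a nuclear body marking cancer cells; inconclusive = readout between -30 and a set limit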;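 also: plate controls were DMSO wells for no effect and camptothecin positive control wells for full effect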
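PC3M cells stably expressing PTB-GFP, 750–1000 cells/well, treated 16 h at 37 °C with compound (23 nl of library stock), in duplicate. After paraformaldehyde fixation and Hoechst stain, imaged at 20x; PNC prevalence scored by image analysis.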
ALDH1A1 block: ALDH1A1 (human) enzyme inhibition. P00352. Purified ALDH1A1, NADH fluorescence, propionaldehyde substrate. Potency, µM (doses to about 75.3 µM), inactives show at the top dose activity, negative = inhibition, most hits filed as inhibitors. 220,000 compounds, 7.3% hits. AID 1030;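 also: potency is read from the fitted curve at half-maximal effect; plate controls were no enzyme wells and a reference inhibitor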
Target sequence (P00352 whole entry, looked up): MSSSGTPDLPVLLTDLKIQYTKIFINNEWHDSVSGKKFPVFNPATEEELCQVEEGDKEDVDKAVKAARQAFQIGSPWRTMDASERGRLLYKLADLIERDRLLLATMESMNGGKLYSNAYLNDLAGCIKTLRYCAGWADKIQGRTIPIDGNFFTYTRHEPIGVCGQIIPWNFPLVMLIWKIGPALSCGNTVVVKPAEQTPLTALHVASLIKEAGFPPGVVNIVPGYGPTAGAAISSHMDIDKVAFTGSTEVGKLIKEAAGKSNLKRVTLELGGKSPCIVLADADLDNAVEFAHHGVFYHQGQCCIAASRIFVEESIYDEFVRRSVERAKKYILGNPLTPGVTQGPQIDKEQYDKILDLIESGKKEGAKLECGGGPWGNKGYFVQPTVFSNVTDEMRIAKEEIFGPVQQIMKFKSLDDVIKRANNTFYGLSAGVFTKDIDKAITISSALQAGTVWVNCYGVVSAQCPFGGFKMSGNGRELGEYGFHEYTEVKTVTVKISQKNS
HPGD inh: blocks human HPGD enzyme activity; purified HPGD, NADH fluorescence kinetic, PGE2 substrate; Potency, µM, for inactives: at the highest dose activity change, negative = inhibition, most hits filed as inhibitors; P15428; AID 894; 150,000 compounds, 4.3% hits; also: potency is read from the fitted curve at half-maximal effect
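NADH formation kinetics: reaction with 30 uM PGE2 and 1 mM NAD+ (final), 20 nM enzyme, Tris-HCl pH 8 with Tween 20, after 15 min compound preincubation at room temperature. Fluorescence change, last versus first of five reads.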
Lamin A splicing: LMNA splicing modulation | HeLa LMNA splicing GFP/RFP minigene ratio, 48 h | Potency, µM (highest dose often 46.1 µM), inactives show top-dose ratio change, negative = inhibition, hits mostly inhibitors | 200,000 compounds, 0.01% hits | AID 1487; active = well fitted inhibition curve with a large enough effect in the signal ratio, with a control signal flat, not every such curve was filed as active; inconclusive = small, poorly fitted or top-dose-only effect, or effect the other way, or a change in a side signal; the % refers to the signal ratio; also: potency is read from the fitted curve at half-maximal effect
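S3 HeLa cells stably expressing lamin A-EGFP splicing minigene plus DsRed2, 600 cells/well, 48 h compound exposure at 37C. Laser-scanning cytometry; analysed as GFP (500-530 nm)/RFP (575-640 nm) total intensity ratio; 0.5% DMSO vehicle.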
* = called active by the depositor; ? = inconclusive; . = not tested or not shown; [ ] = another dose, or the depositor's remark. A selection: hits, their analogues and other compounds. The true share with any hit is near 10%. Unless noted, calls follow the shape of the dose curve; as a rule, active = well fitted inhibition curve with a large enough effect (not every such curve was filed as active); inconclusive = small, poorly fitted or top-dose-only effect, or another doubt; inactive = no such curve, though single readings can be large or run the other way. Unless noted, % is scaled to controls: 0 for no effect and ±100 for the full control effect.

SMILES	KinaseGlo FLuc	PNC inhibitor	ALDH1A1 block	HPGD inh	Lamin A splicing
Cc1cccc(NS(=O)(=O)c2cccs2)c1	0%	12	9%	28µM*	14%
CCC(=O)N1CCc2cc(S(=O)(=O)NCCCOC)ccc21	-2%	25	20µM*	28µM*	-4%
CCCN=C1N/C(=C\c2ccco2)C(=O)N1c1ccccc1	1%	?	-10%	-8%	8%
O=C(CSc1nc(-c2ccccc2)cn1-c1ccccc1F)Nc1ccc(F)cc1	.	.	.	.	-7%[46 µM]
CCC(C)NC(=O)c1sc2ncccc2c1-n1c(C)ccc1C (stereo not drawn)	.	.	.	.	9%[46 µM]
COc1cc(O)oc1C=Nc1ccc(Oc2ccccc2)cc1	-4%	?	?	-27%	2%
FC(F)(F)c1cnc(Oc2ccccc2-c2nnco2)c(Cl)c1	-4%	-15	14%	-28%	5%
Cc1ccccc1CCNC(=O)C1CCN(S(=O)(=O)c2ccc3c(ccn3C)c2)CC1	.	.	.	.	-15%[46 µM]
O=S(=O)(Cc1ccccc1)/C1=C(\N2CCOCC2)CCCCCC1	10%	10	13µM*	-9%	?
O=C(Nc1cccnc1)c1ccc(C(=O)Nc2cccnc2)cc1	-2%	.	10%	.	.
Cc1ccc(N2C(=O)C3C(C2=O)C2C=CC3C23CC3)c([N+](=O)[O-])c1 (stereo not drawn)	0%	.	2.5µM*	.	1%[46 µM]
CN(Cc1cccc2cnccc12)C(=O)CCc1nnc(CCc2ccccc2)o1	1%	.	28µM*	.	11%[46 µM]
Oc1ccc2ccccc2c1C=Nc1ccc(N2CCOCC2)cc1	-7%	-23	4.5µM*	20µM*	-7%
CCOc1ccc(S(=O)(=O)N2CCN(C(=S)NCc3ccco3)CC2)cc1	-2%	-87*	-13%	-7%	?
COc1cc(/C=C(\C#N)C(N)=O)ccc1OS(=O)(=O)c1ccc(C)cc1	0%	-15	18µM*	28µM*	-16%
O=C(NC(=S)Nc1cccc(NC(=O)c2ccccc2)c1)c1cccc([N+](=O)[O-])c1	2%	6	?	-5%	-13%
CC(C)(C)NC(=O)C1CCCN(S(=O)(=O)c2cccc3cccnc23)C1 (stereo not drawn)	0%	35	3%	-3%	-5%
CC[C@@H]1CC(=O)N(SC[C@H](N)C(=O)O)C1=O	-3%[7.66 µM]	.	-1%[13.5 µM]	-6%	.
CC(NC(=O)C(NC(=O)C1CCCN1C(=O)OC(C)(C)C)C(C)C)C(N)=O (stereo not drawn)	0%	-94*	8%	-9%	1%
COc1ccc(N2C(=O)CC(Sc3nc(C)cc(C)c3C#N)C2=O)cc1 (stereo not drawn)	2%	16	?	-5%	-6%
O=c1[nH]c(/C=C2\C=Nc3ccccc32)c(O)n1Cc1ccccc1F	4%	.	13µM*	.	-8%[9.22 µM]
N#CC1=C(N)C(C#N)(C#N)[C@H](c2ccncc2)[C@H]2CN(C(=O)OCc3ccccc3)CC=C12	3%	-100*	-4%	-25%	-8%
CN=C1NN=C(c2cc(C)n(-c3ccc(Cl)cc3)c2C)CS1	-6%	.	8.9µM*	.	-12%[46 µM]
O=C(O)CC1SC(=Nc2ccccc2)N(c2ccccc2)C1=O (stereo not drawn)	2%	?	-2%	-6%	15%
O=C(NCC1CCCCC1)c1nnc(C(=O)NCC2CCCCC2)c2c1[nH]c1ccccc12	2%	.	-11%	-9%	.
SMILES	KinaseGlo FLuc	PNC inhibitor	ALDH1A1 block	HPGD inh	Lamin A splicing
CC(C)OC(=O)CN1C(=O)C(C)(C)Oc2ccc(C(=O)NC3CC3)cc21	-3%	?	11µM*	-13%	3%
CCN(CC(=O)NC1CCS(=O)(=O)C1)S(=O)(=O)c1ccc2ccccc2c1 (stereo not drawn)	2%	4	6%	-1%	9%
COc1ccc(NC(=O)c2cccc(S(=O)(=O)N3CCc4ccccc43)c2)cn1	3%	.	3.2µM*	.	-24%[46 µM]
CC(C)n1cc(/C=C2\NC(=O)N(c3cccc(Cl)c3)C2=O)c2ccccc21	-2%	55	?	-19%	-27%
COc1ccccc1C(=O)C1CCCN(C(=O)CCc2ccccn2)C1 (stereo not drawn)	8%	.	18µM*	.	.
Cc1cccc(-n2c(C)nc3cc(C(=O)NCCC4=CCCCC4)ccc32)c1	.	.	.	.	-17%[46 µM]
CCn1c(SCC(=O)Nc2ccc3c(c2)OCCO3)nnc1-c1ccco1	3%	-21	?	-3%	-4%
Cc1cc(N2CCCCC2)n2nc(C)c(-c3ccccc3)c2n1	.	-82*	-9%	.	?
COC(=O)c1cccc(NS(=O)(=O)c2ccc(OC)cc2)c1C	0%	?	-13%	-18%	?
O=C(Nc1nccs1)c1cnccn1	2%	-100*	0%	-9%	-3%
N#Cc1ccccc1-c1cncnc1NCc1cccnc1	-4%	.	28µM*	?	-8%
O=C(c1ccc(N2CCCCC2)c([N+](=O)[O-])c1)N1CCN(c2ccccn2)CC1	0%	.	?	.	.
CCCCn1c(=O)nc2n(-c3ccc(OC)cc3)c3ccccc3cc-2c1=O	3%	.	8.9µM*	.	.
COc1ccc(N(CC(=O)O)N=O)cc1	1%[7.66 µM]	.	-2%[13.5 µM]	-6%	.
C/C(Cl)=C\Cn1c(Nc2ccc(C)cc2)nc2c1c(=O)n(C)c(=O)n2C	-2%	-95*	?	-7%	5%
COC(=O)[C@@]1(Cc2ccc(OC)cc2)[C@H]2c3cc(C(=O)N(C)C)n(CCO)c3C[C@H]2CN1C(=O)c1ccccc1	2%	.	-7%	-7%	.
C=CCSc1nnc(NC(=O)c2ccc(S(=O)(=O)NCC3CCCO3)cc2)s1 (stereo not drawn)	5%	-11	?	18µM*	?
N#Cc1ccc(NC(=O)COCc2cc(-c3ccc4c(c3)OCO4)on2)cc1	.	.	.	.	-1%[46 µM]
O=c1c(-c2cc(O)c(O)c(O)c2)coc2cc(O)c(O)c(O)c12	-4%	.	25µM*	7.1µM*	.
CCOC(=O)c1c(C)[nH]c(CCC(=O)Nc2ccc(C)c(F)c2)c1C	.	.	.	.	-24%[46 µM]
O=C(NCc1ccccc1)C1CCC1	-3%	?	20%	20µM*	7%
CCCCOc1ccccc1NC(=O)CC1Nc2ccccc2NC1=O (stereo not drawn)	3%	13	14µM*	-7%	6%
CCOc1ccc(NC(=O)CSc2nc3c([nH]c4ccccc43)c(=O)n2-c2cc(C)cc(C)c2)cc1	.	.	.	.	19%[46 µM]
COC(=O)C/C=C/[C@@H](C)[C@H](NC(=O)OCC(Cl)(Cl)Cl)c1ccc2ccccc2c1	0%	.	-7%	-5%	.
CCCOc1ccc(NC(=O)CC2C(=O)N(C)C(=S)N2Cc2cccs2)cc1 (stereo not drawn)	2%	-119*	?	-23%	?
